Measurements taken from the supplement of paper PMC10849652.
About 7,900 targets were measured; listed, in parts, are those with a hit and a random draw of the rest. About 0.6% of all pairs of compound and target were hits.

Assays:
Assay in all cases: log2 fold change, soluble protein after heating vs DMSO (PISA); higher = thermal stabilisation; K562 cells, 10 uM, 30 min; active = over 0.2 and 3.5 SD of the protein, either way, in both replicates (recomputed)
IRAK-1-4 Inhibitor I = compound: C1COCCN1CCN2C3=CC=CC=C3N=C2NC(=O)C4=CC(=CC=C4)[N+](=O)[O-] [IRAK-1-4 Inhibitor I]
Summary of the method: (§1)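 Quantification of soluble protein used TMTpro 16plex LC-MS/MS, with channel sums equalised. Samples were the supernatant after 21,000xg for 90 min of pooled aliquots from K562 cells (2×10^6 cells/mL) treated with 10 μM compound for 30 min, heated for 3 min over 48°C-58°C, and extracted in PBS with 0.5% NP-40 at 4°C. Values, from duplicates, describe thermal stability against control samples on a log2 fold-change scale.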

ibrutinib = compound: C=CC(=O)N1CCC[C@@H](n2nc(-c3ccc(Oc4ccccc4)cc3)c3c(N)ncnc32)C1 [ibrutinib]
Summary of the method: as §1

[1] = compound: CC(=O)c1cnc2ccc(-c3cc(Cl)c(O)c(Cl)c3)nc2c1N[C@H]1CC[C@H](CN(C)C)CC1
Summary of the method: as §1

ralimetinib = compound: CC(C)(C)Cn1c(N)nc2ccc(-c3[nH]c(C(C)(C)C)nc3-c3ccc(F)cc3)nc21 [ralimetinib]
Summary of the method: as §1

[2] = compound: CC(C)(O)CC(=O)NCCn1ccc2ncnc(Nc3ccc(Oc4cccc(C(F)(F)F)c4)c(Cl)c3)c21
Summary of the method: as §1

[3] = compound: CC(C)C1=C2N=C(C=C(N2N=C1)NCC3=CC=CC=C3)NCCCCCCN
Summary of the method: as §1

[4] = compound: CC(C)C[C@@H](C=O)NC(=O)[C@H](CC(C)C)NC(=O)[C@H](CC(C)C)NC(=O)OCc1ccccc1
Summary of the method: as §1

pinometostat = compound: CC(C)N(C[C@H]1O[C@@H](n2cnc3c(N)ncnc32)[C@H](O)[C@@H]1O)[C@H]1C[C@@H](CCc2nc3cc(C(C)(C)C)ccc3[nH]2)C1 [pinometostat]
Summary of the method: as §1

[5] = compound: CC1=C(C(CC(=O)N1)C2=CC=C(C=C2)C(F)(F)F)C(=O)NC3=C(C=C4C(=C3)C=NN4)F
Summary of the method: as §1

[6] = compound: CC1=C(C2=C(C=C1)C(=O)C3=CC=CC=C3N2CCCN)C
Summary of the method: as §1

[7] = compound: CC1=C(C=C(C=C1)NC(=O)C2=CC(=CC=C2)C(C)(C)C#N)NC3=CC4=C(C=C3)N=CN(C4=O)C
Summary of the method: as §1

[8] = compound: CC1=C(C=C(C=C1)NC(=O)C2=CC(=CC=C2)N(C)C)NC(=O)C3=CC=C(C=C3)O
Summary of the method: as §1

[9] = compound: CC1=CC=C(C=C1)SC2=C3C=C(SC3=CN=C2)C(=O)N
Summary of the method: as §1

[10] = compound: CC1=NC(=CC=C1)C2=C(N=C(N2)C(C)(C)C)C3=CC4=NC=CN=C4C=C3
Summary of the method: as §1

Nexturastat A = compound: CCCCN(Cc1ccc(C(=O)NO)cc1)C(=O)Nc1ccccc1 [Nexturastat A]
Summary of the method: as §1

vemurafenib = compound: CCCS(=O)(=O)Nc1ccc(F)c(C(=O)c2c[nH]c3ncc(-c4ccc(Cl)cc4)cc23)c1F [vemurafenib]
Summary of the method: as §1

[11] = compound: CCCS(=O)(=O)Nc1ccc(F)c(C(=O)c2c[nH]c3ncc(Cl)cc23)c1F
Summary of the method: as §1

[12] = compound: CCCc1cc(C)[nH]c(=O)c1CNC(=O)c1cc(-c2ccnc(N3CCN(C)CC3)c2)cc2c1cnn2C(C)C
Summary of the method: as §1

givinostat = compound: CCN(CC)Cc1ccc2cc(COC(=O)Nc3ccc(C(=O)NO)cc3)ccc2c1 [givinostat]
Summary of the method: as §1

barasertib = compound: CCN(CCCOc1ccc2c(Nc3cc(CC(=O)Nc4cccc(F)c4)[nH]n3)ncnc2c1)CCOP(=O)(O)O [barasertib]
Summary of the method: as §1

Measured: log2 fold change

UPF3B (UniProt Q9BZI7)
Chain of UniProt Q9BZI7 (Q9BZI7 whole entry, looked up): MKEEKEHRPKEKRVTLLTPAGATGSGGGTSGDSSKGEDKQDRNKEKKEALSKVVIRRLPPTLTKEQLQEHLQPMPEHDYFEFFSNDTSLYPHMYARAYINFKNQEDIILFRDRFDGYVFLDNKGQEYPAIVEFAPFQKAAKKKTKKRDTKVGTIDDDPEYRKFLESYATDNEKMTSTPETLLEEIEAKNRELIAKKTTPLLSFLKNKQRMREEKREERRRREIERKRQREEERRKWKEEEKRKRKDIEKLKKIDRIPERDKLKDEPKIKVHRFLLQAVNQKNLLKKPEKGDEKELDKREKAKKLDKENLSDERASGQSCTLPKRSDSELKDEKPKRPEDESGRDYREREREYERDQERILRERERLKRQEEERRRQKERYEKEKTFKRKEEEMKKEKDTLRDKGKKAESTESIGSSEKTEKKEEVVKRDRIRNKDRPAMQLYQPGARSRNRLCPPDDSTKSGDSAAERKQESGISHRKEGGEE
inactive: IRAK-1-4 Inhibitor I -0.099 | ibrutinib 0.158 | [1] 0.265 | ralimetinib 0.27 | [2] 0.057 | [3] -0.02 | [4] 0.19 | pinometostat 0.394 | [5] -0.002 | [6] -0.183 | [7] -0.047 | [8] -0.004 | [9] 0 | [10] -0.053 | Nexturastat A 0.29 | vemurafenib -0.108 | [11] -0.069 | [12] 0.139 | givinostat 0.03 | barasertib -0.058

UBLCP1 (UniProt Q8WVY7)
Chain of UniProt Q8WVY7 (Q8WVY7 whole entry, looked up): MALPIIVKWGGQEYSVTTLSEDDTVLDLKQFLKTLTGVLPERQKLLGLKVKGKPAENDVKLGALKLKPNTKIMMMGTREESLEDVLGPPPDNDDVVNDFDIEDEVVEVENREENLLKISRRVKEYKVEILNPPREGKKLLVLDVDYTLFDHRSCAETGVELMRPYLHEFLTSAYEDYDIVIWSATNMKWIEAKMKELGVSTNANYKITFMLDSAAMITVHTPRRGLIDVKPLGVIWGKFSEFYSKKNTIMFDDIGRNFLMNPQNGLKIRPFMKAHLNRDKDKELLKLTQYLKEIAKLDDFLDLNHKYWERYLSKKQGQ
inactive: IRAK-1-4 Inhibitor I -0.029 | ibrutinib -0.072 | [1] -0.057 | ralimetinib -0.104 | [2] -0.061 | [3] -0.027 | [4] 0.191 | pinometostat 0.017 | [5] -0.023 | [6] -0.155 | [7] -0.011 | [8] -0.078 | [9] -0.03 | [10] 0.03 | Nexturastat A 0.025 | vemurafenib 0.076 | [11] 0.093 | [12] -0.006 | givinostat 0.122 | barasertib 0.057

TRIM4 (UniProt Q9C037)
Chain of UniProt Q9C037 (Q9C037 whole entry, looked up): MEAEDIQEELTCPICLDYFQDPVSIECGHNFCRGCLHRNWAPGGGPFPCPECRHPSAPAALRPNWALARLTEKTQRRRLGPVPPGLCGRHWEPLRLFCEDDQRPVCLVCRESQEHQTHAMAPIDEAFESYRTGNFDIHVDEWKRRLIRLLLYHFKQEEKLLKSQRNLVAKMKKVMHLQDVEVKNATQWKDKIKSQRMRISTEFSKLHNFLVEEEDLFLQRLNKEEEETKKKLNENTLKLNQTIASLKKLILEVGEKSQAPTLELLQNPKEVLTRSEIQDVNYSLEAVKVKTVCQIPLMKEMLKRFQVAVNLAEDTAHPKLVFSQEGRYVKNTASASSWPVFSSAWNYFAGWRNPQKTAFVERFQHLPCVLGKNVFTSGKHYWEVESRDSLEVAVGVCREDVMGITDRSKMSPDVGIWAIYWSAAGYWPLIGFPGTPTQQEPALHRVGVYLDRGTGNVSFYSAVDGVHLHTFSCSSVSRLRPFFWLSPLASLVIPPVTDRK
inactive: IRAK-1-4 Inhibitor I -0.157 | ibrutinib 0.173 | [1] -0.063 | ralimetinib 0.023 | [2] -0.183 | [3] -0.078 | [4] -0.013 | pinometostat 0.173 | [5] -0.023 | [6] 0.089 | [7] -0.031 | [8] 0.023 | [9] -0.029 | [10] -0.076 | Nexturastat A 0.1 | vemurafenib -0.297 | [11] -0.041 | [12] 0.046 | givinostat -0.086 | barasertib 0.011

WASHC5 (UniProt Q12768)
Chain of UniProt Q12768 (Q12768 whole entry, looked up): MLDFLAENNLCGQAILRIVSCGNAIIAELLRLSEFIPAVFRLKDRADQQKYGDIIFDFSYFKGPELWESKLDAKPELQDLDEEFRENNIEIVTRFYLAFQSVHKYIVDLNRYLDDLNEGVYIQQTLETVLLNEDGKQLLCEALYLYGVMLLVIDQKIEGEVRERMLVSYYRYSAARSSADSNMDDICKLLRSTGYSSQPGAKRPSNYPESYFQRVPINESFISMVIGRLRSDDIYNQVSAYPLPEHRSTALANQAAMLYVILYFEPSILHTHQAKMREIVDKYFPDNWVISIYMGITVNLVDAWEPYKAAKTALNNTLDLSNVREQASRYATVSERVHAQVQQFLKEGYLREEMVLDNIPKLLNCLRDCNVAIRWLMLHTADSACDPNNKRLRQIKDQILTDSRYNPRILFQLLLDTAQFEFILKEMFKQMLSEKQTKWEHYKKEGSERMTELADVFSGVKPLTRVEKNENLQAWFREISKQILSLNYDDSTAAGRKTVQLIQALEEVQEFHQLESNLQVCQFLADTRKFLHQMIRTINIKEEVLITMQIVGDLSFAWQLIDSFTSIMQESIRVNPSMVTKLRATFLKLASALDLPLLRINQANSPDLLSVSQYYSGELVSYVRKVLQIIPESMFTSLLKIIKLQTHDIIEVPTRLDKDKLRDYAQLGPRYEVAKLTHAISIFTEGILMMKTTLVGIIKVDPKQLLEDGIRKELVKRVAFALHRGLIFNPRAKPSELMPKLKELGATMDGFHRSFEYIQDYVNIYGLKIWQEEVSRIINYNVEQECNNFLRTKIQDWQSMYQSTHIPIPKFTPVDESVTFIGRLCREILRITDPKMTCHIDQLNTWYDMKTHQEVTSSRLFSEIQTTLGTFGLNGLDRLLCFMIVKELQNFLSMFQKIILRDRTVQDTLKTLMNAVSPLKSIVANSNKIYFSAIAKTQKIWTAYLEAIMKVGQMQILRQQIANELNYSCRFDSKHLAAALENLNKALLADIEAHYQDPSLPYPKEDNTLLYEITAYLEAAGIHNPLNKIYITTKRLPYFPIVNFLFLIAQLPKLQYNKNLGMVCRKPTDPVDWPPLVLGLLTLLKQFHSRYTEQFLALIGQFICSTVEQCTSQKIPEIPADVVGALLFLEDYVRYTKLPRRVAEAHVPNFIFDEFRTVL
inactive: IRAK-1-4 Inhibitor I -0.042 | ibrutinib 0.007 | [1] -0.024 | ralimetinib 0.072 | [2] -0.116 | [4] 0.003 | pinometostat 0.067 | [5] -0.049 | [6] -0.014 | [7] -0.011 | [8] -0.011 | [9] 0 | [10] -0.006 | Nexturastat A 0.052 | vemurafenib 0.004 | [11] 0.004 | [12] 0.065 | givinostat 0.085 | barasertib 0.077
active: [3] -0.277

WDR4 (UniProt P57081)
Chain of UniProt P57081 (P57081 whole entry, looked up): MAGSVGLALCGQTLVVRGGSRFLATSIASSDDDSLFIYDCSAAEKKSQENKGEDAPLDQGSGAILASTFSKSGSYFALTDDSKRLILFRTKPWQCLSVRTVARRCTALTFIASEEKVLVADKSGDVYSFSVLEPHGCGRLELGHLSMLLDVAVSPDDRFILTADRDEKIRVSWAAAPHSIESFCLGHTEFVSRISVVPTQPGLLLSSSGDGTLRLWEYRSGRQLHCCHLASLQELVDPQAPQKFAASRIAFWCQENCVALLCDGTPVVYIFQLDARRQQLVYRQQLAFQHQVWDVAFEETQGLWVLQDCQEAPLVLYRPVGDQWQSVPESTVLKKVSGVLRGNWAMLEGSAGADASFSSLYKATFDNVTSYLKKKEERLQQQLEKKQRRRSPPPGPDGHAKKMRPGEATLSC
active: [11] 0.26
inactive: IRAK-1-4 Inhibitor I 0.024 | ibrutinib -0.052 | [1] 0.022 | ralimetinib -0.033 | [2] -0.003 | [3] -0.005 | [4] -0.072 | pinometostat -0.017 | [5] 0.019 | [6] 0.028 | [7] -0.112 | [8] -0.055 | [9] 0.173 | [10] 0.104 | Nexturastat A 0.048 | vemurafenib -0.004 | [12] -0.013 | givinostat -0.026 | barasertib -0.023

UBE2S (UniProt Q16763)
Chain of UniProt Q16763 (Q16763 whole entry, looked up): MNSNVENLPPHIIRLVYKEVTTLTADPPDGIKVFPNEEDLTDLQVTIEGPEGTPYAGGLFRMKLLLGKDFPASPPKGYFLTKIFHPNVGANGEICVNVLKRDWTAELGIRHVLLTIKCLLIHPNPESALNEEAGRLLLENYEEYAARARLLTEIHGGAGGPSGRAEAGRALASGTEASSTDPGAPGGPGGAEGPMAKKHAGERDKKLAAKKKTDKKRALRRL
inactive: IRAK-1-4 Inhibitor I -0.065 | ibrutinib -0.035 | [1] -0.037 | ralimetinib 0.03 | [2] -0.034 | [3] 0.018 | [4] 0.125 | pinometostat -0.05 | [5] -0.004 | [6] -0.055 | [7] 0.024 | [8] -0.015 | [9] 0.004 | [10] 0.009 | Nexturastat A 0.057 | vemurafenib 0.013 | [11] 0.049 | [12] -0.007 | givinostat 0.044 | barasertib 0.03

TMEM9 (UniProt Q9P0T7)
Chain of UniProt Q9P0T7 (Q9P0T7 whole entry, looked up): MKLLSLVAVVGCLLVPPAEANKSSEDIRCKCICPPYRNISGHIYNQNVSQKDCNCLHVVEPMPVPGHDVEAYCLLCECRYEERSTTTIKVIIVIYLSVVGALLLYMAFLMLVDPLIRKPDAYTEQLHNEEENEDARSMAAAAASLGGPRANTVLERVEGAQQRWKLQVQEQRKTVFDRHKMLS
inactive: IRAK-1-4 Inhibitor I 0.076 | ibrutinib 0.039 | [1] 0.012 | ralimetinib -0.003 | [2] -0.07 | [3] -0.211 | [4] 0.064 | pinometostat -0.042 | [5] 0.067 | [6] -0.013 | [7] -0.024 | [8] -0.041 | [9] 0.057 | [10] -0.008 | Nexturastat A 0 | vemurafenib 0.028 | [11] 0.091 | [12] -0.062 | givinostat 0.039 | barasertib 0.019

TXNRD1 (UniProt Q16881)
Chain of UniProt Q16881 (Q16881 whole entry, looked up): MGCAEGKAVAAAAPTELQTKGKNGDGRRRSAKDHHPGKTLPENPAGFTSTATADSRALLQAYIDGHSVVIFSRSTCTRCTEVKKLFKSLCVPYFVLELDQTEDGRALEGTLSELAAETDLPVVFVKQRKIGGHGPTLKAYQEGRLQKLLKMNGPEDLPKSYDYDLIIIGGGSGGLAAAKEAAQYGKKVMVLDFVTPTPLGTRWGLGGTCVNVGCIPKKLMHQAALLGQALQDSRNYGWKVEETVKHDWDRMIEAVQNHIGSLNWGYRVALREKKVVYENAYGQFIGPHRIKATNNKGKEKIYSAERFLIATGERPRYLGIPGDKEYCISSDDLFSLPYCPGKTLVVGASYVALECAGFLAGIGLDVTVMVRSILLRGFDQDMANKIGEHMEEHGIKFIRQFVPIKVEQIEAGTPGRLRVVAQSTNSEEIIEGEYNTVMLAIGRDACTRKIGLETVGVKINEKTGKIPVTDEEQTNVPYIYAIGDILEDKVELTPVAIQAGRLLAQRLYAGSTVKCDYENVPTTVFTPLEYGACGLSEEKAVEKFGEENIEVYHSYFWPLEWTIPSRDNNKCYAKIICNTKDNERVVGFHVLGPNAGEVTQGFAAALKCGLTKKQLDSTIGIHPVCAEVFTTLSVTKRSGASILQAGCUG
inactive: IRAK-1-4 Inhibitor I 0.064 | ibrutinib -0.035 | [1] -0.062 | ralimetinib -0.088 | [2] -0.049 | [3] -0.013 | [4] -0.03 | pinometostat -0.042 | [5] -0.011 | [6] 0.077 | [7] 0.032 | [8] 0.006 | [9] 0.021 | [10] 0.039 | Nexturastat A -0.051 | vemurafenib 0.024 | [11] 0.007 | [12] -0.035 | givinostat 0.011 | barasertib 0.024
